# The campaign covered roughly 190,000 compounds. About 1,300 (0.68%) were called active. The entries come from a sample that favours actives as a whole. Values without a mark were called inactive. Cut-off read from the data, not from the text of the source: active = inhibition above about 50%; inactive = the rest.
# Target: Mannose-6-phosphate isomerase (Homo sapiens) (UniProt P34949)
# Experiment: MPI inhibition at elevated mannose 6-phosphate – biochemical, fluorescence intensity, high mannose 6-phosphate, primary screen (AID 1220)
# Settings: recombinant PMI enzyme, coupled fluorescence intensity; at 20 µM; active compounds read high
# Sequence of Mannose-6-phosphate isomerase (Homo sapiens) (P34949 whole entry, looked up): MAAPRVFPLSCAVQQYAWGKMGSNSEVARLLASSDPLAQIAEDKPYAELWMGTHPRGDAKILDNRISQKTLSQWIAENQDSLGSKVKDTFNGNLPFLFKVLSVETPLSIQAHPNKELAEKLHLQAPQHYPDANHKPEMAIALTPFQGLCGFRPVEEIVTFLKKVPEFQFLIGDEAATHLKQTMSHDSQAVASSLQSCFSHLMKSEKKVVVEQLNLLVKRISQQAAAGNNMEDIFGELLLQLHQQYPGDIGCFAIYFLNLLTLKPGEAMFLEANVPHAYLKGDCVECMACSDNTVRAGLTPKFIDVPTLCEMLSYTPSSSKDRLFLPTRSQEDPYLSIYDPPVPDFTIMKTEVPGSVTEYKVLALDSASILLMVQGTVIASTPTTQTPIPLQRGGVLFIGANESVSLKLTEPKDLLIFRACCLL
row,Compound,inhibition
1,CC(NC(=O)COC(=O)Cc1ccccc1[N+](=O)[O-])c1ccccc1 (stereo unspecified),51.3% (active)
2,O=C(C1=C[C@H](c2ccc(C(F)(F)F)cc2)C[C@H](OCCCCO)O1)N1CCOCC1,-0.7%
3,CC1(C)CC(=O)C2=C(C1)N(c1cccnc1)C(N)=C(C#N)C2c1cccs1 (stereo unspecified),53.9% (active)
4,CNc1nc(-c2ccccc2)cc(C)c1S(C)(=O)=O,56% (active)
5,Cc1ccccc1NC(=S)NC12CN3CN(CN(C3)C1)C2,1.3%
6,COc1cc(OC)c(C2C(C#N)=C(N)Oc3cc(C)n(CCCN4CCOCC4)c(=O)c32)cc1OC (stereo unspecified),61.6% (active)
7,COc1ccc(C(C(=O)Nc2ccc3c(c2)OCO3)N(C)C(=O)Cc2c[nH]c3ccccc23)cc1 (stereo unspecified),18.8%
8,COc1ccc(CC(=O)Nc2ccc(-c3cn4ccc(C)cc4n3)cc2)cc1,-1.3%
9,Oc1ccc(-c2cn3c(n2)SCC3)cc1O,53.1% (active)
10,c1ccc(COc2cccc(CNCc3ccccn3)c2)cc1,-10.4%
11,CCOc1ccc(NC(=O)CSc2nc3c(c(=O)n2C)SC(C)C3)cc1 (stereo unspecified),4.9%
12,O=C(c1ccc(Cl)nc1)N1CCc2ccccc2C1,5.7%
13,CC1Cc2cc(/C(O)=C3/C(=O)C(=O)N(CCCn4ccnc4)C3c3ccncc3)ccc2O1 (stereo unspecified),-10.1%
14,CC(Nc1ccccc1)C(=O)Nc1ccc(F)cc1 (stereo unspecified),-11.4%
15,O=C(O)CC1NC(=O)N(C2CCCCC2)C1=O (stereo unspecified),-10%
16,O=C(NCc1ccccc1)C1=C[C@@H](c2csc3ccccc23)C[C@@H](OCc2ccc(CO)cc2)O1,44.5%
17,CC(C)COCc1ccc(O)c2ncccc12,14.9%
18,CCC(=O)Nc1cccc(NC(=O)CSc2nnc(-c3ccc(NS(C)(=O)=O)cc3)n2CC)c1,-2.3%
19,O=C1CCC(/C=C/c2ccccc2)=NN1Cc1ccc(F)cc1,-0.5%
20,Cc1ccc(S(=O)(=O)Nc2ccc3c(c2)nc(CN2CCCC2)n3C)cc1,-2.1%
21,CN(C)S(=O)(=O)c1cccc(N2C(=O)CC3(CCCCC3)CC2=O)c1,0.9%
22,COCCOc1ccc(C(F)(F)F)cc1N,8.3%
23,Cc1ccsc1C(=O)NNC(=O)C1CC=CCC1C(=O)O (stereo unspecified),-4.3%
24,CCCOc1ccc(N2C(=O)CC(N3CCC(O)(c4cccc(C(F)(F)F)c4)CC3)C2=O)cc1 (stereo unspecified),7.5%
25,Cc1[nH][nH]c(=O)c1C(c1c(C)[nH][nH]c1=O)c1cn(Cc2ccc(F)cc2)c2ccccc12,57.2% (active)
26,O=C(CSc1nc2ccccc2n1CC(=O)N1CCCC1)NCc1ccc2c(c1)OCO2,-0.8%

row,Compound,inhibition
1,Oc1ccc(Cl)cc1C=Nc1ccc(Br)cc1,8.3%
2,Cc1cc(C)nc(N/N=C/c2ccc(N3CCOCC3)cc2)n1,4.7%
3,CCN(c1cccc(C)c1)C(C(=O)Nc1ccc(OC)cc1)c1cc2c(cc1[N+](=O)[O-])OCO2 (stereo unspecified),54.3% (active)
4,COc1ccc(NC(=O)C(c2cc3c(cc2[N+](=O)[O-])OCO3)N2CCN(C=O)CC2)cc1 (stereo unspecified),65.9% (active)
5,C/C(=N\NS(=O)(=O)c1ccc(C)c([N+](=O)[O-])c1)c1ccc2c(c1)OCO2,-16.6%
6,CN1CCN(S(=O)(=O)c2ccc(NC(=O)c3csc4ccccc34)cc2)CC1,-13.4%
7,CCOc1cc(N2CCOCC2)c(OCC)cc1NC(=O)c1cc(C)cc(C)c1,40.8%
8,CCOC(=O)c1nn(-c2ccccc2)c(=O)c2c(NC(C)=O)scc12,0%
9,Cc1ccc(Nc2nnc(SCc3cc(=O)n4ccsc4n3)s2)c(C)c1,8.6%
10,CCN(CC)P(=O)(Nc1ccccc1Br)c1ccc(N(C)C)cc1NC(=O)c1ccco1 (stereo unspecified),16.4%
11,COc1ccc(N2CCN(C(=O)c3ccc(SC)cc3OC)CC2)cc1,21.7%
12,O=C(C/C=N\OCc1ccc(Cl)cc1Cl)Nc1ccccc1,15.2%
13,Cc1nc2cc(C)c(C)cc2s1,-8.8%
14,CC(C)CCNC(=O)C(CC(C)C)N(Cc1ccc2c(c1)OCO2)C(=O)c1snc(C(N)=O)c1N (stereo unspecified),51% (active)
15,CC(C)CC(=O)NC(c1ccccc1Cl)c1c(O)ccc2ccccc12 (stereo unspecified),6.9%
16,NC(=O)C1=C[C@@H](c2ccc(C(F)(F)F)cc2)C[C@@H](OCc2ccc(CO)cc2)O1,61.6% (active)
17,O=C(Oc1c(Cl)cc(Cl)c2cccnc12)c1cccs1,1.8%
18,O=C(CS(=O)(=O)c1ccccc1)Nc1nc(-c2ccc(F)cc2)cs1,8.2%
19,CC1CCCN(C(C(=O)NC2CCCCC2)c2cc3c(cc2[N+](=O)[O-])OCO3)C1 (stereo unspecified),41.4%
20,CCC(=O)Nc1ccc(N2CCN(S(C)(=O)=O)CC2)cc1,3.4%
21,Cc1oc(/N=C/c2ccc(O)cc2O)c(C#N)c1C,8.5%
22,O=C(Nc1ccc(F)cc1)Nc1ccc(N2CCOCC2)c2nonc12,38%
23,COc1ccc(CNC(=S)Nc2cccc(C)c2)cc1,7.5%
24,COCCN1C(=O)c2oc3ccccc3c(=O)c2C1c1ccc(O)c(OC)c1 (stereo unspecified),0.7%
25,CCN(CC)Cc1cc(O)c(CN(CC)CC)cc1O,54.7% (active)
26,Cc1cccc(N=C2NN=C(c3c(C)[nH]c4ccccc34)CS2)c1,-7%

row,Compound,inhibition
1,O=C(CNCc1ccccn1)Nc1cc(S(=O)(=O)N2CCCCC2)ccc1Cl,55.4% (active)
2,Cc1ccc(/C=C2/C(=O)N(c3ccccc3)C(=S)N2C)o1,52.2% (active)
3,Cc1onc(-c2ccccc2)c1C(=O)N1CCN(C(=O)c2ccco2)CC1,2%
4,CN(Cc1cc([N+](=O)[O-])c2cccnc2c1O)C1CCCCC1,51.8% (active)
5,Fc1ccc(N2CCN(C3=Nc4cccc5cccc3c45)CC2)cc1,32.1%
6,COc1ccccc1N=c1c2c([N+](=O)[O-])cc([N+](=O)[O-])cc2n(O)n1-c1ccccc1OC,-1.7%
7,COC1(NC(=O)c2ccccc2)C(C)=CC(=O)C=C1C,6.7%
8,CC(=O)N(c1c(C)n(C)n(-c2ccccc2)c1=O)C1(C(=O)NC2CCCCC2)CCCCC1,1.3%
9,O=C(c1ccc(Cl)cc1Cl)N1CCC(c2nc3c(nnn3Cc3ccco3)c(=O)[nH]2)CC1,14.6%
10,COC(=O)c1ccc(CSCC(=O)Nc2ccccc2)cc1,6.4%
11,CN(c1ccccc1)S(=O)(=O)c1ccc(Cl)c(C(=O)Nc2ccc(-c3nc4ccccc4[nH]3)cc2)c1,3.8%
12,NC(=O)C1CCN(C(=O)c2cc3n(n2)C(C(F)(F)F)CC(c2ccco2)N3)CC1 (stereo unspecified),0.3%
13,COC(=O)COC(=O)c1ccc(Oc2nc(OC)nc(N(C)C)n2)cc1,8.1%
14,CN(C)CCCCOc1cccc(Br)c1,-14%
15,CCCn1c(C)cc(C)c(C#N)c1=O,-3.4%
16,COC(=O)c1c(-c2ccccc2)csc1NC(=O)C1CC=CCC1C(=O)O (stereo unspecified),-0.2%
17,CCOc1ccc(NC2CCN(C(C)=O)CC2)cc1,33.1%
18,CN1C(=S)SC(N(O)C(=O)Nc2ccccc2)C1(C)C (stereo unspecified),10.2%
19,CC/C(=N\Nc1ccccc1[N+](=O)[O-])c1ccc(O)cc1,-0.4%
20,O=C(NC1CCCCC1)Oc1cccc2ccccc12,61.4% (active)
21,NC(=O)NNC(=S)Nc1cccc2ccccc12,27.8%
22,c1ccc(CCNc2ccnc3cc4ccccc4cc23)cc1,63.5% (active)
23,COc1ccc(COc2ccc(C3C(S(=O)(=O)c4ccccc4)CON3C)cc2OC)cc1 (stereo unspecified),-2.4%
24,O=[N+]([O-])c1ccc(Oc2ccc(F)cc2)c2ccncc12,17.6%
25,COc1cc(OC)c2c(O)c3c(c(-c4c5c(c(O)c6c(OC)cc(OC)cc46)CO[C@@H](C)[C@H]5O)c2c1)[C@H](O)[C@H](C)OC3,54.8% (active)
26,NC(=O)Cc1c[nH]c2cccc(O)c12,44.8%

row,Compound,inhibition
1,CCOC(=O)c1nc(C)n(-c2cc(OC)c(Cl)cc2Cl)n1,-10.2%
2,Cc1ccc(N(C(=O)Cn2nnc(-c3ccccc3)n2)C(C(=O)NC2CCCCC2)c2ccccn2)cc1C (stereo unspecified),6.5%
3,N/C(=N\OS(=O)(=O)c1ccccc1)c1ccncc1,-14.4%
4,Cc1ccc(C)c(NC(=O)CSc2n[nH]c(-c3ccncc3)n2)c1,4.4%
5,CCn1cc(C(=O)N2CCn3c(nc4ccccc43)C2)c(=O)c2ccc(C)nc21,-2%
6,C/C(=N/NC(=O)c1ccccc1)C(=O)O,33.7%
7,O=C(Nc1ccccc1)C1=C[C@H](c2ccc(Br)cc2)C[C@H](OCc2ccc(CO)cc2)O1,13.9%
8,CC(C)C(c1nnnn1Cc1ccc(F)cc1)N1CCN(C2CCCC2)CC1 (stereo unspecified),3%
9,COc1ccc2[nH]c(=O)c(CNc3ccc(C)c(C)c3)cc2c1,48.9%
10,COc1cc(NS(=O)(=O)c2ccc(C)cc2)c2ncccc2c1,32.6%
11,O=c1[nH]c2ccccc2n2c(-c3ccccc3)nnc12,74.5% (active)
12,NC(=O)c1cccc(N=Cc2cc(Cl)cc(Cl)c2O)c1,55.3% (active)
13,Cc1cccc(N2CCN(S(=O)(=O)c3cccc4nonc34)CC2C)c1 (stereo unspecified),26.5%
14,COc1ccc([N+](=O)[O-])cc1NC(=O)CC(c1ccccc1)c1ccccc1,7.4%
15,CCCCCOC(=O)CSc1nc2c(c(=O)[nH]c(=O)n2C)n1CCc1ccccc1,107% (active)
16,CCn1c(SCC(=O)N2CCN(S(=O)(=O)c3ccccc3)CC2)nnc1-c1cccs1,-3.1%
17,CC(=O)Nc1ccc(S(=O)(=O)N2CCN(C(=O)N3CCOCC3)CC2)cc1,1.8%
18,N/C(=N\OS(=O)(=O)c1ccccc1)c1ccccn1,-4.5%
19,O=C(Nc1nc2ccccc2n1CCN1CCCCC1)c1ccc(Cl)cc1,-11.3%
20,CCCN1C(=O)C(O)(C/C(C)=N/O)c2ccccc21 (stereo unspecified),3.5%
21,C/C(CC(=O)Nc1cccc(Cl)c1Cl)=N\NC(=O)c1ccccc1C,2.3%
22,O=S(=O)(NC1CC2CCC1C2)c1ccc2c(c1)OCCO2 (stereo unspecified),3.1%
23,Oc1ccc(NCc2ccccc2OCc2ccccc2F)cc1,25%
